From PubChem
Hits are enriched below; roughly 11% of the tested compounds scored in any of these assays.
FLuc inh = Firefly luciferase inhibition profiling of diverse chemical library using quantitative high-throughput screening; purified P. pyralis luciferase, luminescence, biochemical; Potency, µM (series often up to 115 µM), hits mostly inhibitors; actives 2.5% (n = 76,000); also: nearly all actives have a fitted effect of over 65% in size
Target sequence (P08659 whole entry, looked up): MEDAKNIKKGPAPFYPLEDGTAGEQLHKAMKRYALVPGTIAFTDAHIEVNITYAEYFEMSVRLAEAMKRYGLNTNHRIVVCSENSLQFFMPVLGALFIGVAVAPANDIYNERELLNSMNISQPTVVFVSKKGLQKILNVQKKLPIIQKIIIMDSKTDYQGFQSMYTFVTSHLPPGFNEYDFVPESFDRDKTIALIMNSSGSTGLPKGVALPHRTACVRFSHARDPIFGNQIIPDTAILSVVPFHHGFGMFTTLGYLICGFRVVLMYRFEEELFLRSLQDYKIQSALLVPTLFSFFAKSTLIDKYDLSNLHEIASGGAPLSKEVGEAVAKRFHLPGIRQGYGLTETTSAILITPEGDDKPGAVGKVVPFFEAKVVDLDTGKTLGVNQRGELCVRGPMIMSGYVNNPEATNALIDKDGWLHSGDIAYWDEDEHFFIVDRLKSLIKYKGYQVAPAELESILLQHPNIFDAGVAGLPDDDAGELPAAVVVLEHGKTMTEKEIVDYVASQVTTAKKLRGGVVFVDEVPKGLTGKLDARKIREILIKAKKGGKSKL
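Luminescence read by CCD imager after adding enzyme (10nM final) to wells holding compound, titrated in qHTS. Substrates 10uM each D-luciferin and ATP; buffer 50mM Tris acetate pH 7.5, 10mM Mg acetate, Tween-20, BSA.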
NPR1 antag = Natriuretic polypeptide receptor (hNpr1) antagonism - Primary qHTS | actives 1.6% (n = 76,000) | Potency, µM (top dose mostly 46.3 µM), without a hit: at the highest dose activity change, negative = inhibition, hits mostly inhibitors | AID 1347048, 2019 | HEK293 hNpr1 GloSensor cGMP, ANP-stimulated luminescence; calls by dose curve; also: nearly all actives have a fitted effect of over 60% in size
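HEK293 cells stably expressing human Npr1 and cGMP GloSensor pGS-40F, loaded 2 h with 2% GloSensor reagent, given compound 30 min at room temperature. Luminescence read before and 20 min after 0.1 nM hNppA.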
3T3 cytotox = Cytotoxic Profiling in NIH 3T3 Cell Line of Diverse Libraries Using Quantitative High-Throughput Screening; NIH 3T3 viability, CellTiter-Glo ATP luminescence, 48-72 h; Potency, µM (series often up to 96.7 µM), for the others: at the top dose activity change, negative = cytotoxicity, most hits filed as inhibitors; actives 4.3% (n = 94,000); also: nearly all actives have a fitted effect of over 55% in size
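Cytotoxicity is measured as loss of cellular ATP: NIH 3T3 cells (400/well) are exposed to compound for 48 or 72 hr at 37 °C, then CellTiter-Glo luminescence is imaged after 10 min at room temperature.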
HEK cytotox = Cytotoxic Profiling in HEK 293 Cell Line of Diverse Libraries Using Quantitative High-Throughput Screening; Potency, µM (series often up to 115 µM), for inactives: top-dose activity change, negative = cytotoxicity, hits mostly inhibitors; HEK 293 viability, ATP luminescence (CellTiter-Glo), 48-72 h; AID 1345083, 2018; actives 6.6% (n = 94,000); also: nearly all actives have a fitted effect of over 60% in size
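Pintool-delivered compounds were incubated with HEK 293 cells (250 cells/well) at 37 degree Celsius for 48 or 72 hr. ATP-dependent luminescence (CellTiter-Glo) then reported remaining viable cells.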
* hit, by the source's call; i = inactive; ? = inconclusive; / = no result given; ! = a repeat was not active; [ ] = another dose, or the depositor's remark. Unless noted, calls follow the shape of the dose curve; as a rule, active = well fitted curve in the direction sought with a large enough effect; inconclusive = small, poorly fitted or top-dose-only effect, or another doubt; inactive = no such curve, though single readings can be large; an effect the other way counts as inactive or inconclusive. % is scaled to controls: 0 for no effect and ±100 for the full control effect; potency is read from the fitted curve at half-maximal effect.

SMILES	FLuc inh	NPR1 antag	3T3 cytotox	HEK cytotox
COc1cccc(Cl)c1-c1nccc2c(=O)cc(N(C)C)oc12	i	-3.2%[70.6 µM]	50.1µM*	?
O=C1CC2(CCN([S+](=O)([O-])c3ccccc3)CC2)Oc2ccccc2N1	i	11.0%	?	?
Cc1cc(NC(=O)CN2C(=O)NC(c3ccc(Cl)cc3)C3=C2COC3=O)ccc1Br (stereo unspecified)	i	-24.7%	25.1µM*	?
CCN1C(=O)C2CC3(CCN(Cc4ccc(F)c(F)c4)CC3)CN2C1=O (stereo unspecified)	i	-11.3%	?	31.6µM*
COc1ccc(-c2ccc3c(c2)C(=O)N2CC[C@H](NC(=O)c4cccs4)[C@H]2C(=O)N3)cc1	25.1µM*	3.2%	-5.8%	i
c1ccc2sc([C@H]3CCN(C4CCC4)C3)nc2c1	1.58µM*	22.4µM*	-13.3%[230 µM]	?
COc1ccc(-c2cc3c(=O)n(CCNC(=O)c4cc(OC)cc(OC)c4)ccn3n2)cc1	i	-17.2%	-23.5%	-5.2%
COc1ccc(CN2Cc3[nH]nc(-c4cccc(OC)c4)c3CC2=O)cc1	i	-11.6%[70.6 µM]	?	-24.5%[172 µM]
O=C1COc2ccc(-c3cc(F)cc(F)c3)nc2CN1Cc1ccccc1	i	1.2%[70.6 µM]	?	?
CCOc1ccccc1C(=O)NC1CCN(c2cc(-c3ccc(Cl)cc3)[nH]n2)C1 (stereo unspecified)	i	-22.7%	?	35.5µM*
CNc1ccc(-c2noc([C@@H]3CCCN3Cc3cnc4ccccc4c3)n2)cn1	i	-18.7%[70.6 µM]	?	?
Cc1cccc(OCC(=O)N2CCCN(c3cc(-c4ccc(Cl)cc4)[nH]n3)CC2)c1	i	?	25.1µM*	?
Cc1cccc(-c2cccc(CN3CCC(NC(=O)NC4CCCC4)CC3)c2)c1	/	/	?	-20.9%
COc1ccc(C2=NOC3(CCN(Cc4ccc(F)cc4)C3)C2)cc1 (stereo unspecified)	i	?	?	79.4µM*
Cc1ccc(-c2cc3c(=O)n(CCNC(=O)Cc4ccccc4Cl)ccn3n2)c(C)c1	2.51µM*	-25.0%	-20.6%	-25.9%
O=C(O)CN1CCCc2nc(-c3ccccc3)ncc2C1=O	i	4.6%	i	i
c1ccc(CCc2noc(-c3ccc(N4CCCOCC4)nc3)n2)cc1	31.6µM*	?	?	?
CN(Cc1ccc(F)cc1)C(=O)c1cn(Cc2ccccc2C(F)(F)F)nn1	i	4.4%	?	7.94µM*
C[S+](=O)([O-])NCc1nnc2n1C(C(=O)NCCc1ccccc1F)CC2 (stereo unspecified)	/	/	-17.4%	i
CC(C)c1cccc(NC(=O)CN2C(=O)NC(c3ccccc3Cl)C3=C2COC3=O)c1 (stereo unspecified)	?	-22.7%	?	39.8µM*
CN1CCC2(C1)CN(CC1CCOCC1)c1ccc(C(=O)NCCCO)cc12 (stereo unspecified)	i	-1.0%[70.6 µM]	89.1µM*	?
O=C(Nc1ccnn1C1CCN(Cc2ccc(-c3ccccc3)cc2)CC1)C1CC1	i	?	35.5µM*	?
COc1cccc(S(=O)(=O)N2CCC3(CC2)N(c2ccccc2)C(=O)CS3=O)c1 (stereo unspecified)	/	/	-10.2%	4.4%
CCOC(=O)C1(Cc2ccccc2C(F)(F)F)CCN(Cc2ccccn2)CC1	i	-1.3%	?	39.8µM*
CC1=C[C@@H](CNC(=O)NC(C)C)[C@H](C(C)C)C[C@H]1Cc1nnc(-c2ccccc2F)o1	i	-18.8%[70.6 µM]	31.6µM*	79.4µM*
SMILES	FLuc inh	NPR1 antag	3T3 cytotox	HEK cytotox
CC(=O)Nc1ccc(-c2nnc3n2CCN(C(=O)C2CCCC2)C3)cc1	/	/	-12.6%[138 µM]	-11.9%[172 µM]
COc1ccc(C(=O)N2CC[C@H]3C(=O)NCCCCCCN(Cc4ccncc4)[C@@H]3C2)cc1	i	2.8%	-14.3%	-0.6%
O=C(Cc1ccccn1)NCCNC(=O)c1ccc(-c2cncnc2)cc1	/	/	?	89.1µM*
COc1ccc(CC(=O)NC2CCN(C(=O)c3ccc(-c4ncccc4C#N)cc3)CC2)cc1	/	/	?	-24.4%
Cc1noc(C)c1-c1cc2cc(CN(C)C)oc2c(-c2ccc([S+](C)(=O)[O-])cc2)n1	i	-0.2%[70.6 µM]	?	?
COCCN1CCNc2nc(COc3ccc(C(C)C)cc3)n(Cc3ccccc3)c2C1=O	i	-0.1%	?	63.1µM*
Cc1ccccc1-c1nc2cnccn2c1NCCC(=O)N(C)Cc1ccccc1	i	1.0%	-3.1%	-1.4%
O=C(NC1CCN(c2cc(-c3ccc(Cl)cc3)[nH]n2)C1)c1ccc2c(c1)OCO2 (stereo unspecified)	i	-29.4%	?	?
CN(Cc1ccc(-c2ccccc2)cc1)C(=O)Cc1ccccn1	?	?	?	63.1µM*
CN(C)c1cccc(C(=O)N2CCNc3cnc(Nc4ccc(N5CCOCC5)cc4)nc3C2)c1	i	-25.9%	-25.9%	?
COc1cccc(-c2cc(C(=O)NCc3cccs3)c3cnn(C)c3n2)c1	/	/	25.1µM*!	?
O=C(C1CCCN1C(=O)c1ccc(C(F)(F)F)cc1)N1CCC(N2CCOCC2=O)CC1 (stereo unspecified)	/	/	-12.3%	1.1%
CCC(C(=O)N1CCN(c2cc(-c3cccs3)[nH]n2)CC1)c1ccccc1 (stereo unspecified)	i	-21.2%	?	?
CC(=O)Oc1c(-c2ccc(NC(=O)CC(C)C)cc2)c(-c2ccc(F)cc2)nn1-c1ccc(F)cc1	i	-17.4%	?	?
O=C(Nc1ccc2c(N3CCOCC3)ncnc2c1)c1cccc(Cl)c1	i	-2.8%	7.08µM*	?
CN(C)C(=O)N1CCCN(c2ccc3nnc(C4CC4)n3n2)CC1	/	/	-25.7%[138 µM]	-14.1%[172 µM]
CCNC(=O)OC1CCN(C(=O)NC2CCCC2)CC(=O)N(C)c2ccccc21 (stereo unspecified)	/	/	?	i
CN1CCN(c2ccc(-c3noc([C@@H]4CCCN4Cc4ccccc4)n3)cn2)CC1	i	1.6%[70.6 µM]	100µM*	70.8µM*
COc1ccc(Cn2c3c(c(=O)n2Cc2ccccc2)CCN(C(=O)c2cccc(N(C)C)c2)C3)cc1	i	1.8%	?	-28.5%
O=C(Nc1ccc2n(c1=O)C[C@H]1C[C@@H]2CN(C(=O)Nc2ccc(F)cc2)C1)c1ccccc1	i	1.3%	22.4µM*	-6.3%
CNC(=O)c1cc(C2CC2)nc2c1c(C1CCN(C(=O)Cc3ccccc3)CC1)nn2C	/	/	-20.8%	89.1µM*
COCc1nnc(C2CC3(CCN(C(=O)c4cccs4)CC3)CN2C)o1 (stereo unspecified)	/	/	-12.5%	4.3%
CC(C)C(=O)Nc1ccc(C2(C(=O)NCc3ccc(F)c(Cl)c3)CCC2)cc1	i	-2.4%	35.5µM*	79.4µM*
